Laboratory results taken from PubChem BioAssay (NCI).
Values joined by “and” are separate entries in the source; they are usually repeats but may differ in a detail not shown here. Equal values may be shown once. This is part of a sample that, as a whole, favours compounds with a hit. Of some 83,000 tested, about 20% had one in any assay.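 Assay: single dose, 48 h. Readout: percent growth (0 = no net growth; negative = cell death). Active: <10.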 Active and inactive are the calls of the source.

Legend:
Assay in all cases: NCI-60 one-dose screen, 48 h (100 = growth as untreated, 0 = no growth, -100 = all killed)
Settings in all cases: 10 µM unless noted
[1] = tested on: HCT-15 colon
[2] = tested on: HT29 colon
[3] = tested on: SNB-75 CNS
[4] = tested on: SNB-19 CNS
[5] = tested on: U251 CNS
[6] = tested on: PC-3 prostate
[7] = tested on: SK-MEL-5 melanoma
[8] = tested on: UACC-62 melanoma
[9] = tested on: LOX IMVI melanoma
[10] = tested on: SK-MEL-28 melanoma
[11] = tested on: SK-MEL-2 melanoma
[12] = tested on: SN12C renal
[13] = tested on: UO-31 renal
[14] = tested on: TK-10 renal
[15] = tested on: CAKI-1 renal
[16] = tested on: MOLT-4 leukemia
[17] = tested on: EKVX NSCLC
[18] = tested on: CCRF-CEM leukemia
[19] = tested on: ACHN renal
[20] = tested on: A498 renal

Compound	growth [1]	growth [2]	growth [3]	growth [4]	growth [5]	growth [6]	growth [7]	growth [8]	growth [9]	growth [10]	growth [11]	growth [12]	growth [13]	growth [14]	growth [15]	growth [16]	growth [17]	growth [18]	growth [19]	growth [20]
Nc1ccccc1SC1CC(=O)N(c2cccc3ccccc23)C1=O (stereo not drawn)	99% (inactive)	106% (inactive)	76.4% (inactive)	96.7% (inactive)	97.3% (inactive)	87.7% (inactive)	96.7% (inactive)	82.6% (inactive)	97.1% (inactive)	96.3% (inactive)	92.6% (inactive)	98.3% (inactive)	68.6% (inactive)	113% (inactive)	79.7% (inactive)	83.5% (inactive)	–	–	–	–
NCCSC(C[N+](=O)[O-])c1ccccc1Cl (stereo not drawn)	22.4% (inactive)	36% (inactive)	105% (inactive)	102% (inactive)	77.6% (inactive)	68.1% (inactive)	85.1% (inactive)	92.6% (inactive)	31.4% (inactive)	-20.5% (active)	34.9% (inactive)	–	63.3% (inactive)	51.8% (inactive)	99.8% (inactive)	-32.1% (active)	100% (inactive)	0.339% (active)	–	–
O=C(Nc1ccc(Br)cc1)c1cc(Br)ccc1O	15.2% (inactive) and 15.6% (inactive)	92.1% (inactive) and 36.7% (inactive)	-10.1% (active) and 49.2% (inactive)	22.1% (inactive) and 23.1% (inactive)	15.4% (inactive) and 10.2% (inactive)	5.68% (active) and 3.31% (active)	-65.5% (active) and -83.1% (active)	3.77% (active) and -27.9% (active)	2.39% (active) and 8.77% (active)	27% (inactive) and 16.4% (inactive)	-30.5% (active) and 13.2% (inactive)	–	-12.3% (active) and 0.207% (active)	9.29% (active) and 1.36% (active)	5.39% (active) and 10.4% (inactive)	17.4% (inactive) and -33.2% (active)	11% (inactive) and 13.6% (inactive)	23.4% (inactive) and 3.66% (active)	–	–
O=S(=O)(Nc1ccccc1)C1CCCCC1	109% (inactive) and 102% (inactive)	99.1% (inactive) and 99.6% (inactive)	86.7% (inactive) and 94.7% (inactive)	101% (inactive) and 107% (inactive)	109% (inactive) and 102% (inactive)	92.6% (inactive) and 105% (inactive)	110% (inactive)	92.6% (inactive) and 105% (inactive)	109% (inactive) and 95.5% (inactive)	–	103% (inactive)	94.9% (inactive) and 120% (inactive)	77.2% (inactive) and 88.3% (inactive)	103% (inactive) and 102% (inactive)	–	–	104% (inactive) and 97.2% (inactive)	105% (inactive)	110% (inactive) and 103% (inactive)	104% (inactive) and 95.9% (inactive)
OC(CSc1ccccc1)CN1CCN(c2cccc(Cl)c2)CC1 (stereo not drawn)	105% (inactive) and 101% (inactive)	104% (inactive) and 96.5% (inactive)	91.7% (inactive) and 102% (inactive)	100% (inactive) and 111% (inactive)	95% (inactive) and 102% (inactive)	92.9% (inactive) and 97.8% (inactive)	97.4% (inactive) and 96.8% (inactive)	92.2% (inactive) and 96.9% (inactive)	96.7% (inactive) and 96.3% (inactive)	–	98.3% (inactive) and 100% (inactive)	94.3% (inactive) and 103% (inactive)	76% (inactive) and 75% (inactive)	101% (inactive) and 112% (inactive)	92.2% (inactive) and 87.9% (inactive)	76.1% (inactive) and 94.9% (inactive)	102% (inactive) and 99% (inactive)	92.5% (inactive) and 98.1% (inactive)	103% (inactive) and 101% (inactive)	116% (inactive) and 89.9% (inactive)
CC1=C[C@H]2c3c(c(O)c(O)c4oc5cc(O)cc(O)c5c(=O)c34)[C@H](c3cc(O)c(O)c4oc5cc(O)cc(O)c5c(=O)c34)[C@H]2C(C)(C)C1	15.4% (inactive) and 3.72% (active)	-1.98% (active) and -20.8% (active)	24.1% (inactive) and -10.6% (active)	13.3% (inactive) and -11.3% (active)	0.997% (active) and -15.3% (active)	14.4% (inactive) and -26.9% (active)	-84.2% (active) and -98.1% (active)	-43.1% (active) and -68.9% (active)	-93.9% (active) and -100% (active)	10.3% (inactive) and -22.8% (active)	-20% (active) and -41.4% (active)	–	-5.69% (active) and -75.2% (active)	30.1% (inactive) and -5.84% (active)	-20.5% (active) and -2.78% (active)	7.66% (active) and -18.8% (active)	21.4% (inactive) and -31.9% (active)	6.01% (active) and -9.45% (active)	–	-4.52% (active) and -73.5% (active)
COc1cc(C(=O)c2ccc3c(c2)OCO3)cc(OC)c1OC	15.6% (inactive) and 27.4% (inactive)	5.54% (active) and -1.28% (active)	0.967% (active) and -9.36% (active)	35.9% (inactive) and 43.1% (inactive)	24.1% (inactive) and 16.2% (inactive)	29.3% (inactive)	18.3% (inactive) and 8.01% (active)	42.4% (inactive) and 22.9% (inactive)	24% (inactive) and 44% (inactive)	–	44.6% (inactive) and -28.3% (active)	47.1% (inactive) and 39.5% (inactive)	16.2% (inactive) and 37.6% (inactive)	31.7% (inactive) and 27.3% (inactive)	4.39% (active) and 24.7% (inactive)	40.7% (inactive) and 42.7% (inactive)	55.7% (inactive) and 61.5% (inactive)	19.5% (inactive)	39.4% (inactive) and 48.1% (inactive)	–
Cc1c(Cl)cccc1NCN1C(=O)c2ccccc2C1=O	98.4% (inactive)	104% (inactive)	94.4% (inactive)	110% (inactive)	95.5% (inactive)	101% (inactive)	99.5% (inactive)	114% (inactive)	97% (inactive)	112% (inactive)	103% (inactive)	112% (inactive)	82.8% (inactive)	114% (inactive)	–	–	–	105% (inactive)	105% (inactive)	101% (inactive)
OCCN1CCN(CCCN2c3ccccc3Sc3ccc(Cl)cc32)CC1	49.6% (inactive) and 80.8% (inactive)	1.64% (active) and 18.2% (inactive)	59.8% (inactive) and 45.6% (inactive)	75.6% (inactive) and 100% (inactive)	58.2% (inactive) and 73.1% (inactive)	47.7% (inactive) and 67% (inactive)	50.4% (inactive)	-64.3% (active) and 23.5% (inactive)	29.4% (inactive) and 69.6% (inactive)	–	46.5% (inactive) and 74.9% (inactive)	50.2% (inactive) and 72.8% (inactive)	36.1% (inactive) and 45.1% (inactive)	47.8% (inactive) and 75.4% (inactive)	47.9% (inactive) and 68.8% (inactive)	47.9% (inactive) and 53.3% (inactive)	66.8% (inactive)	40.6% (inactive) and 55.9% (inactive)	62.3% (inactive) and 76.1% (inactive)	58.4% (inactive) and 77.8% (inactive)
